Data as given in PubChem BioAssay.
Values without a mark were called inactive. The rule behind the calls is not given here.

biological target: Pantothenate synthetase (Mycobacterium tuberculosis (strain ATCC 25618 / H37Rv)) (UniProt P9WIL5); experiment: Coupled enzyme confirmation of inhibitors against recombinant Mtb PanC (AID 375); conditions: coupled enzyme assay; at 10 µM, stronger effect = higher value;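 note: 0% = full reaction with vehicle and 100% = no enzyme background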
Sequence (P9WIL5 whole entry, looked up): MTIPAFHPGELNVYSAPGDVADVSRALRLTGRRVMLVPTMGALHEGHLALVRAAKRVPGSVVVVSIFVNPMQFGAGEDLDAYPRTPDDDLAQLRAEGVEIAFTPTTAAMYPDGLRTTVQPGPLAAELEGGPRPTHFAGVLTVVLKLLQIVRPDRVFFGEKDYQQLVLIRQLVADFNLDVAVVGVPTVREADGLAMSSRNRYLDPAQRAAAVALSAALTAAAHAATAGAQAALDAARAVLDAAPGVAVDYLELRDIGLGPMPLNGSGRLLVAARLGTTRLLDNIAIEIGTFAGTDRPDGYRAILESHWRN

**Q.** CCOC(=O)c1cc(-c2ccc(Cl)s2)nc2c1c(C)nn2C was tested. Which inhibition did it give?
**A.** The inhibition was 0%.

**Q.** How did the inhibition turn out when CN(C)S(=O)(=O)c1ccc(C(=O)Nc2ccccc2C(=O)O)cc1 was run?
**A.** The inhibition was 8%.

**Q.** For CCOC(=O)N1CCC2(CC1)CC(=O)c1c(ccc3oc(C(=O)O)c(C)c13)O2, which inhibition is on record?
**A.** The inhibition was 0%.

**Q.** Which inhibition does the source give for COc1ccc(CN(Cc2cc3cc4c(cc3[nH]c2=O)OCO4)C(=O)NC2CCCCC2)cc1 here?
**A.** Its inhibition is 3%.

**Q.** How did the inhibition turn out when CSc1nnc2c3ccccc3n(Cc3ccccc3)c2n1 was run?
**A.** The inhibition was 7%.

**Q.** How did the inhibition turn out when C=CCn1c(Br)nc2c1c(=O)[nH]c(=O)n2C was run?
**A.** Its inhibition is 0%.

**Q.** For COC(=O)CNC(=O)COC(=O)c1cc(Cl)cc(Cl)c1N, which inhibition is on record?
**A.** Its inhibition is 0%.

**Q.** For C=CCn1c(SCC(=O)NCC2CCCO2)nnc1C1CCCCC1 (stereo not given), which inhibition is on record?
**A.** The inhibition was 8%.

**Q.** How did the inhibition turn out when Cc1ccc(S(=O)(=O)N2CCN(C(=O)CN3C(=O)NC4(CCOc5ccccc54)C3=O)CC2)cc1 (stereo not given) was run?
**A.** Its inhibition is 2%.

**Q.** How did the inhibition turn out when CC1(C)CC(=O)N(CC(=O)NCc2ccccc2)c2ccccc2S1(=O)=O was run?
**A.** Its inhibition is 0%.

**Q.** How did the inhibition turn out when CCOC(=O)N1CCN(C(=O)c2ccc(CS(=O)(=O)c3ccc(OC)cc3)o2)CC1 was run?
**A.** Its inhibition is 1%.

**Q.** How did the inhibition turn out when CC(=O)N(c1ccc(Br)cc1)C1C=CS(=O)(=O)C1 (stereo not given) was run?
**A.** The inhibition was 2%.

**Q.** With Cn1c(=O)n(C)c2cc(NC(=O)C(F)(F)F)ccc21 as the molecule, how does the inhibition read?
**A.** Its inhibition is 0%.

**Q.** With CN(Cc1ccccc1)Cc1nc2c([nH]1)c(=O)[nH]c(=O)n2C as the molecule, how does the inhibition read?
**A.** Its inhibition is 7%.

**Q.** COc1cccc(-c2csc(N3CCN(CC(=O)Nc4ccc5c(c4)OCO5)CC3)n2)c1 was tested. Which inhibition did it give?
**A.** Its inhibition is 0%.

**Q.** How did the inhibition turn out when CC1Oc2ccccc2N(CC(=O)N(Cc2ccccc2)Cc2ccccn2)C1=O (stereo not given) was run?
**A.** The inhibition was 4%.

**Q.** For CCC(NC(C)C)C(O)c1ccc(O)c(O)c1 (stereo not given), which inhibition is on record?
**A.** Its inhibition is 0%.

**Q.** For Cc1cc(C)cc(N(CC(=O)NC2CCC(C)CC2)S(=O)(=O)c2c(C)noc2C)c1 (stereo not given), which inhibition is on record?
**A.** The inhibition was 0%.

**Q.** O=C(Cn1cccc1)N1CCN(C(c2ccccc2)c2ccccc2)CC1 was tested. Which inhibition did it give?
**A.** Its inhibition is 13%.

**Q.** COC(=O)C1=C(N)Oc2cc(C)[nH]c(=O)c2C1c1ccncc1 (stereo not given) was tested. Which inhibition did it give?
**A.** The inhibition was 0%.

**Q.** Which inhibition does the source give for CCc1ccc(C2CC(c3ccccc3)n3ncnc3N2)cc1 (stereo not given) here?
**A.** Its inhibition is 0%.

**Q.** Which inhibition does the source give for O=C(Nc1ccccc1N1CCCCC1)c1ncoc1-c1ccc(F)cc1 here?
**A.** Its inhibition is 1%.

**Q.** COc1ccc(C(=O)Nc2ccc(S(=O)(=O)Nc3nccnc3OC)cc2)cc1OC was tested. Which inhibition did it give?
**A.** The inhibition was 0%.

**Q.** How did the inhibition turn out when Cc1ccccc1NC(=O)N1C2CCCC1CC(NC(=O)C1CC1)C2 (stereo not given) was run?
**A.** The inhibition was 14%.

**Q.** For Cc1cccc(N2C(=O)CC(N(C(=O)c3ccco3)c3cccc(C)c3)C2=O)c1 (stereo not given), which inhibition is on record?
**A.** The inhibition was 0%.

**Q.** O=C(NCC1CCCO1)c1cc(-c2ccncc2)nc2ccc(S(=O)(=O)N3CCOCC3)cc12 (stereo not given) was tested. Which inhibition did it give?
**A.** Its inhibition is 0%.

**Q.** How did the inhibition turn out when Cc1cc(N2CCOCC2)nc2ccc(NC(=O)C3CCC(C)CC3)cc12 (stereo not given) was run?
**A.** The inhibition was 0%.

**Q.** How did the inhibition turn out when COC(=O)C1CCN(C(=O)c2sc3nc(-c4ccc(F)cc4)cn3c2C)CC1 was run?
**A.** The inhibition was 0%.

**Q.** Which inhibition does the source give for CCCCCCC(c1c(C)n(C)n(-c2ccccc2)c1=O)c1c(C)n(C)n(-c2ccccc2)c1=O here?
**A.** The inhibition was 0%.

**Q.** For CCCCCCC(=O)c1c(C)[nH]c(C(=O)OCC)c1C, which inhibition is on record?
**A.** The inhibition was 1%.

**Q.** For COc1nc(OC)nc(N2CCC(NC(=O)C(Cc3ccc(C(C)C)cc3)NC(C)=O)CC2)n1 (stereo not given), which inhibition is on record?
**A.** Its inhibition is 5%.

**Q.** For C/C(N)=C(/C#N)C(=O)CSc1nnc(Nc2cccc(C)c2)s1, which inhibition is on record?
**A.** The inhibition was 0%.

**Q.** COc1ccc(-n2c(SCCC(=O)O)nnc2-c2ccncc2)cc1 was tested. Which inhibition did it give?
**A.** Its inhibition is 5%.

**Q.** With COCCNC(=O)C(C)N(c1ccc(Oc2ccccc2)cc1)S(C)(=O)=O (stereo not given) as the molecule, how does the inhibition read?
**A.** Its inhibition is 0%.

**Q.** How did the inhibition turn out when O=C(CN1C(=O)c2ccccc2S1(=O)=O)Nc1ccc(S(=O)(=O)N2CCCCCC2)cc1 was run?
**A.** The inhibition was 6%.

**Q.** How did the inhibition turn out when O=C(NCc1ccc(Cl)cc1)c1ccc(COCC(F)(F)F)o1 was run?
**A.** Its inhibition is 0%.

**Q.** With CC(CC(=O)NC1CCSC1=O)c1ccccc1 (stereo not given) as the molecule, how does the inhibition read?
**A.** Its inhibition is 0%.

**Q.** For Cc1ccccc1CNS(=O)(=O)c1ccc2c(c1)OCCO2, which inhibition is on record?
**A.** Its inhibition is 0%.

**Q.** For O=C(CN1CCN(c2nc(-c3ccc(F)cc3)cs2)CC1)NCc1ccc2c(c1)OCO2, which inhibition is on record?
**A.** The inhibition was 5%.

**Q.** How did the inhibition turn out when CC(C)(CO)NC(=O)CCCOc1ccc(Cl)cc1Cl was run?
**A.** The inhibition was 0%.
